Read-out in assay [1]: Vascular endothelial growth factor receptor 2 (Homo sapiens) (UniProt P35968)
The assay is described as follows: BSK_4H_VEGFRII: BioMAP Diversity Plus: 4H Assay for Vascular endothelial growth factor receptor 2 (VEGFR2) Biomarker Activity (AID 2283031).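 On AC50: cell-surface VEGFR2 protein level quantified by ELISA.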 The note with it: primary human endothelial cells (HUVEC); actives raise or lower the signal. In a few lines: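 HUVEC (human primary), 4H system; 24 h post-dose; VEGFRII by ELISA; bidirectional curve fit vs DMSO baseline; gain or loss of signal scored.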

Read-out in assay [2]: Human Leukocyte Antigen - DR isotype (HLADR), HLA-DRA (gene 3122)
The assay is described as follows: BSK_BE3C_HLADR: BioMAP Diversity Plus: BE3C Assay for Human Leukocyte Antigen - DR isotype (HLADR) Biomarker Activity (AID 2283032). Particulars: primary human bronchial epithelial cells; actives raise or lower the signal. The method, boiled down:
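Human primary bronchial epithelial cells (BE3C system) exposed to compound for 24 hours; cell-surface HLA-DR measured by ELISA, fitted bidirectionally relative to DMSO. Total protein by SRB in parallel cultures tracked cytotoxicity.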

Read-out in assay [3]: Vascular cell adhesion molecule 1 (VCAM1), VCAM1 (gene 7412)
The assay is described as follows: BSK_4H_VCAM1: BioMAP Diversity Plus: 4H Assay for Vascular cell adhesion molecule 1 (VCAM1) Biomarker Activity (AID 2283033). The note with it: primary human endothelial cells (HUVEC); actives raise or lower the signal. The method, boiled down:
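Primary human umbilical vein endothelial cells, 4H stimulation system, treated for 24 h; cell-surface VCAM-1 quantified by ELISA. Bidirectional fitting against DMSO; cytotoxicity tracked by SRB total-protein staining in parallel cultures.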

Read-out in assay [4]: Interferon-gamma inducible Protein 10 (IP10), CXCL10 (gene 3627)
Put plainly: BSK_BE3C_IP10: BioMAP Diversity Plus: BE3C Assay for Interferon-gamma inducible Protein 10 (IP10) Biomarker Activity (AID 2283034). Particulars: primary human bronchial epithelial cells; actives raise or lower the signal. The method, boiled down: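 Primary human bronchial epithelial cells, with IP-10 measured by ELISA 24 hours after chemical dosing. Bidirectional fit against DMSO; cytotoxicity checked by SRB total protein staining in parallel cultures.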

Read-out in assay [5]: Monokine induced gamma interferon (MIG), CXCL9 (gene 4283)
Put plainly: BSK_BE3C_MIG: BioMAP Diversity Plus: BE3C Assay for Monokine induced gamma interferon (MIG) Biomarker Activity (AID 2283035). Particulars: primary human bronchial epithelial cells; actives raise or lower the signal. In a few lines:
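MIG level was determined by ELISA after 24 h chemical treatment of primary human bronchial epithelial cells. Values were fitted bidirectionally with DMSO as the negative control and activity baseline.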

Read-out in assay [6]: Transforming growth factor beta 1 (TGFb1), TGFB1 (gene 7040)
Put plainly: BSK_BE3C_TGFb1: BioMAP Diversity Plus: BE3C Assay for Transforming growth factor beta 1 (TGFb1) Biomarker Activity (AID 2283036). The note with it: primary human bronchial epithelial cells; actives raise or lower the signal. The method, boiled down: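 Primary human bronchial epithelial cells dosed with chemical; TGF-b1 measured by ELISA 24 h after dosing. Bidirectional curve fitting against DMSO negative control; SRB total-protein staining in parallel cultures gauged cytotoxicity.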

Read-out in assay [7]: Plasminogen activator inhibitor-1 (PAI1), SERPINE1 (gene 5054)
The assay is described as follows: BSK_BE3C_PAI1: BioMAP Diversity Plus: BE3C Assay for Plasminogen activator inhibitor-1 (PAI1) Biomarker Activity (AID 2283037). The note with it: primary human bronchial epithelial cells; actives raise or lower the signal. The method, boiled down:
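Primary human bronchial epithelial cells (BE3C system) exposed 24 h; PAI-1 quantified by ELISA. Parallel sulforhodamine B staining of total protein flags cytotoxicity. Bidirectional fit versus DMSO.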

Read-out in assay [8]: urokinase plasminogen activator (uPA), PLAU (gene 5328)
Put plainly: BSK_BE3C_uPA: BioMAP Diversity Plus: BE3C Assay for urokinase plasminogen activator (uPA) Biomarker Activity (AID 2283038).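 On outcome: uPA protein level quantified by ELISA in cell cultures; uPA read one day after compound addition.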 Particulars: primary human bronchial epithelial cells; actives raise or lower the signal. In a few lines: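 ELISA read-out of uPA in human lung primary bronchial epithelial cultures, 24 h post-dosing. Gain or loss of signal fitted bidirectionally relative to DMSO baseline; cytotoxicity checked in parallel cultures via SRB total protein stain.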

Read-out in assay [9]: Urokinase-type plasminogen activator receptor (uPAR), PLAUR (gene 5329)
Put plainly: BSK_BE3C_uPAR: BioMAP Diversity Plus: BE3C Assay for Urokinase-type plasminogen activator receptor (uPAR) Biomarker Activity (AID 2283039).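 Further: uPAR protein level measured by ELISA on the cells; cells exposed to compound for one day before measurement.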 The note with it: primary human bronchial epithelial cells; actives raise or lower the signal. In a few lines:
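Primary human bronchial epithelial cells dosed for 24 h; uPAR quantified by ELISA with bidirectional fitting against DMSO. Overt cytotoxicity assessed in parallel cultures by SRB total-protein staining (0.1% SRB, 560 nm).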

Read-out in assay [10]: Interleukin-6 (IL6), IL6 (gene 3569)
The assay is described as follows: BSK_CASM3C_IL6: BioMAP Diversity Plus: CASM3C Assay for Interleukin-6 (IL6) Biomarker Activity for (AID 2283040). The note with it: primary human coronary artery smooth muscle cells; actives raise or lower the signal.

The source made the active and inactive calls. How the source made its calls: active means hit-call score of the fitted dose curve at least 0.9, where 1 is the maximum; inactive means score below 0.9.

Turning to `Cc1cc(C)cc(C)c1`, the outcome in assay [1], in assay [2], in [3], in assay [4], in [5] and in assay [6] was inactive. For the same compound, the result in assay [7], in assay [8], in assay [9] and in assay [10] was inactive.
As for `N#CCCC(Br)(C#N)CBr` (configuration not stated), the half-maximal activity concentration (AC50) (usually the concentration giving half of the maximal activity seen) is 5.39 µM (active) in assay [1]; 27.9 µM (active) in [2]; 7.87 µM (active) in [3]; 28.1 µM (active) in assay [4]; 36.8 µM (active) in [5]; 20 µM (active) in assay [6]. The concentration at half-maximal activity (AC50) in [7], in [8] and in assay [10] was 20 µM (active) throughout.
As to `Cc1cc(Cl)ccc1N`, the outcome in assay [1], in assay [2], in assay [3], in [4], in assay [5] and in assay [6] was inactive. The outcome in assay [8] and in [10] was inactive. The AC50 in [7] is 3.97 µM (active).
Regarding `O=C(Cc1ccccc1)OCCc1ccccc1`, the result in assay [1], in [2], in assay [3], in [4], in assay [5] and in assay [7] was inactive. Also, the result in assay [8] and in assay [10] was inactive.
`CC(C=O)Cc1ccc2c(c1)OCO2` (configuration not stated): the outcome in [1], in [2], in assay [3], in assay [4], in assay [5] and in assay [6] was inactive. In addition, the result in assay [7], in assay [8], in assay [9] and in assay [10] was inactive.
`CC1(C)[C@H](C(=O)O[C@H](C#N)c2cccc(Oc3ccccc3)c2)[C@@H]1/C=C(\Cl)C(F)(F)F`: the result in [1], in assay [3], in assay [4], in assay [5], in assay [6] and in assay [7] was inactive. For the same compound, the result in [8], in assay [9] and in assay [10] was inactive.
As to `COc1ccccc1N`, the result in [1], in [3], in assay [4], in [5], in assay [6] and in [7] was inactive. Besides, the result in assay [8], in [9] and in assay [10] was inactive.
Turning to `CC(C)(C)c1ccccc1O`, the result in [1], in assay [2], in [3], in assay [4], in assay [5] and in [6] was inactive. The outcome in assay [7], in assay [8] and in assay [10] was inactive.
Consider `Oc1c(Br)cc(Br)cc1Br`, for which the AC50 in assay [1] is 27.3 µM (active); in [2], 12.6 µM (active); in [3], 20 µM (active); in assay [4] it was 20 µM (active). Also, the result in assay [5], in assay [6], in assay [7], in assay [8] and in assay [10] was inactive.
For the compound `Cc1ccc(OP(=O)(Oc2ccc(C)cc2C)Oc2ccc(C)cc2C)c(C)c1`, the outcome in assay [1], in assay [2], in [3], in assay [4], in assay [5] and in assay [6] was inactive. Also, the result in assay [8] and in assay [10] was inactive. For the same compound, the AC50 in assay [7] was 6.01 µM (active).
Regarding `Cc1ccccc1OP(=O)(Oc1ccccc1C)Oc1ccccc1C`, the concentration at half-maximal activity (AC50) in [1] is 9.28 µM (active); in assay [2] it was 20 µM (active); in assay [3], 7.84 µM (active); in assay [4], 13.3 µM (active); in [6], 11.4 µM (active); in assay [7], 11 µM (active). Moreover, the concentration at half-maximal activity (AC50) in [10] was 8.58 µM (active). In addition, the result in assay [5], in [8] and in assay [9] was inactive.
On to `COCC(=O)N(c1c(C)cccc1C)[C@H](C)C(=O)OC`, for which the result in assay [1], in assay [3], in assay [4], in [5], in [6] and in assay [7] was inactive. Also, the result in assay [8], in assay [9] and in assay [10] was inactive.
In the case of `CCOP(=S)(OCC)SCS(=O)(=O)C(C)(C)C`, the result in [1], in [2], in assay [3], in assay [4], in assay [5] and in assay [6] was inactive. In addition, the result in assay [7], in assay [8] and in [10] was inactive.
Regarding `CCOC(=O)CCN(SN(C)C(=O)Oc1cccc2c1OC(C)(C)C2)C(C)C`, the result in [1], in [2], in assay [5], in assay [6], in assay [7] and in assay [8] was inactive. For the same compound, the outcome in assay [10] was inactive. Moreover, the AC50 is 31 µM (active) in assay [3] and 14.1 µM (active) in assay [4].
As for `CCOP(=O)(OCC)OC(=CCl)c1ccc(Cl)cc1Cl`, the AC50 in assay [1] was 28.7 µM (active); in [3], 32 µM (active). In addition, the outcome in [2], in assay [4], in assay [5], in assay [6], in assay [7] and in [8] was inactive. In addition, the outcome in assay [9] and in assay [10] was inactive.
Turning to `c1ccc(-c2cccc(-c3ccccc3)c2)cc1`, the half-maximal activity concentration (AC50) in assay [1] is 11 µM (active); in assay [2] it was 20 µM (active); in assay [3], 14 µM (active); in assay [4] it was 14.4 µM (active). In addition, the outcome in assay [5], in [6], in assay [7], in assay [8] and in [10] was inactive.

The values above are taken from PubChem BioAssay (EPA / NIEHS).
